# Source: the supplement of paper PMC6555819
# Assays:
# Experiment in all cases: PBM binding z-score (relative to random genomic background probes); higher = stronger binding; sequences stand for … in GC…GCGATTGACAGCGTAGAATGAAGG
# [1] = system: FXR:RXRa (NR concentration 270 nM, RXRa partner concentration 90 nM)
# Procedure, shortened: (§1)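 Binding z-scores were set against random background probes. The data came from custom Agilent 4×180K protein-binding microarrays carrying double-stranded probes with 34-nt variable regions, incubated 1 h with ligand-free nuclear receptor dimers. Partner-specific antibodies detected binding, and scanned fluorescence was regression-normalized.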
# [2] = system: LXRa:RXRa (NR concentration 270 nM, RXRa partner concentration 90 nM)
# Procedure, shortened: as §1
# [3] = system: LXRa homodimer (NR concentration 270 nM)
# Procedure, shortened: as §1
# [4] = system: LXRb:RXRa (NR concentration 270 nM, RXRa partner concentration 90 nM)
# Procedure, shortened: as §1
# [5] = system: LXRb homodimer (NR concentration 270 nM)
# Procedure, shortened: as §1
# [6] = system: PPARa:RXRa (NR concentration 270 nM, RXRa partner concentration 90 nM)
# Procedure, shortened: as §1
# [7] = system: PPARg:RXRa (NR concentration 180 nM, RXRa partner concentration 90 nM)
# Procedure, shortened: as §1
# [8] = system: PPARg:RXRa 270nM:90nM, anti-RXR (NR concentration 270 nM, RXRa partner concentration 90 nM)
# Procedure, shortened: as §1
# [9] = system: PPARg:RXRa 30nM:10nM, anti-RXR (NR concentration 30 nM, RXRa partner concentration 10 nM)
# Procedure, shortened: as §1
# [10] = system: PPARg:RXRa 90nM:30nM, anti-RXR (NR concentration 90 nM, RXRa partner concentration 30 nM)
# Procedure, shortened: as §1
# [11] = system: PPARg:RXRa DBDmut IVT, anti-RXR (DBD mutation: RXRa K156A/R161A, NR concentration 270 nM, RXRa partner concentration 90 nM)
# Procedure, shortened: as §1
# [12] = system: PPARg:RXRa IVT, anti-PPARg (NR concentration 270 nM, RXRa partner concentration 90 nM)
# Procedure, shortened: as §1
# [13] = system: PPARg DBDmut:RXRa IVT, anti-PPARg (DBD mutation: PPARg1 K132A/R137A, NR concentration 270 nM, RXRa partner concentration 90 nM)
# Procedure, shortened: as §1
# [14] = system: PPARg DBDmut IVT, anti-PPARg (DBD mutation: PPARg1 K132A/R137A, NR concentration 270 nM)
# Procedure, shortened: as §1
# [15] = system: PPARg homodimer (NR concentration 180 nM)
# Procedure, shortened: as §1
# [16] = system: PXR:RXRa (NR concentration 270 nM, RXRa partner concentration 90 nM)
# Procedure, shortened: as §1
# [17] = system: PXR homodimer (NR concentration 270 nM)
# Procedure, shortened: as §1
# [18] = system: RARa:RXR (NR concentration 270 nM, RXRa partner concentration 90 nM)
# Procedure, shortened: as §1
# [19] = system: RARa homodimer (NR concentration 270 nM)
# Procedure, shortened: as §1
# [20] = system: RARb:RXRa (NR concentration 270 nM, RXRa partner concentration 90 nM)
# Procedure, shortened: as §1
Sequence,PBM binding z-score [1],PBM binding z-score [2],PBM binding z-score [3],PBM binding z-score [4],PBM binding z-score [5],PBM binding z-score [6],PBM binding z-score [7],PBM binding z-score [8],PBM binding z-score [9],PBM binding z-score [10],PBM binding z-score [11],PBM binding z-score [12],PBM binding z-score [13],PBM binding z-score [14],PBM binding z-score [15],PBM binding z-score [16],PBM binding z-score [17],PBM binding z-score [18],PBM binding z-score [19],PBM binding z-score [20]
TCTTGTAGATCAAAGGTTAATAAAGCCGAAGCCT,1.43,1.96,0.26,2.03,0.175,4.63,7.9,7.38,7.95,8.32,2.46,3.56,0.977,1.2,1.25,1.62,0.19,2.43,1.02,1.64
ATATGTAGGGTACATCCGGGTCATTCAGGCTATG,1.96,2.96,1.43,2.4,1.27,3.89,4.04,3.53,1.46,2.33,5.82,6.25,2.33,1.87,1.74,4.11,9.27,3.12,0.779,1.73
ACTAGCAGGCCAAGTTTGGGTCCCTCAAACAAAG,-0.607,-0.657,-0.583,-0.842,-0.875,-0.286,-0.709,-0.928,-1.06,-1.05,0.359,-0.00665,-1.13,-1.25,-0.378,-0.465,-0.57,-0.00931,-0.776,0.3
ATCTCTAGGTAAAGCTAGTTCAGTGAATGCAAAT,0.153,1.45,-0.0105,0.175,0.196,0.456,-0.125,0.354,0.0636,0.224,2.03,1.83,0.606,0.732,0.371,1.07,0.241,0.383,0.278,0.0194
CGTCCAAGGTCATCAGGTCAGTGAAAGCGACGTG,7.31,5.49,1.85,4.14,0.684,5.83,6.35,6.07,2.32,4.84,3.92,4.54,1.13,-0.42,3.58,4.88,1.66,5.46,1.46,5.43
TCGAGTCGGTTACCAATGGGGCATTCAGCTTTCT,-0.293,-0.101,-0.421,0.26,-0.784,0.0956,-0.641,0.163,0.773,0.526,0.844,-0.0532,-0.399,-0.375,-0.537,-0.204,-0.793,-0.238,-0.811,0.0866
TCTTGTAGACCAACAGGAGGTTAAGAAAGATCGA,-0.287,1.22,0.0855,0.717,-0.453,1.15,0.068,1.3,2.69,1.81,1.42,0.757,-0.365,0.137,-0.0799,0.757,0.175,0.783,-0.189,0.416
CGAACTAGCTCAGAACAGGACAGTGAAGGATGAT,-0.682,-0.642,-0.0403,-0.877,-0.565,-0.547,0.544,-0.694,-0.189,-0.609,-0.0249,-0.714,-0.195,0.0741,-0.71,-0.669,0.0442,-0.393,0.354,-0.236
CACCCTAGGTCAGGGCCAGTATAGGAGGAACGTT,1.9,2.6,0.74,1.2,-0.00593,2.24,1.36,1.08,-0.0218,0.354,0.709,1.64,-0.28,-0.553,1.71,0.664,0.00908,1.49,-0.0281,3.38
TAGCCTAGGTCATGGGCCAGAATACCACGCGAAC,4.31,3.48,0.271,2.33,-0.281,4.2,3.64,3.63,0.806,2.68,1.38,3.09,-0.303,-0.638,0.86,1.54,-0.601,2.51,0.121,3.73
GCTGCTAGGTCAGGTTGGTCAGCTATCGGGTACG,1.38,0.811,-0.13,0.574,-0.138,1.42,0.304,1.19,-0.614,0.562,2.93,2.58,-0.776,-0.675,1.22,0.328,-0.458,0.73,-0.348,3.46
ACTATTAGTTGACACGAGGGCAACCGATAGGTTG,1.1,1.04,0.219,0.64,0.129,1.21,1.06,0.472,0.354,0.356,0.272,1.04,0.784,0.778,0.695,1.75,0.634,1.74,0.708,1.59
CCGACTGGGGCAAAGGTTACCAAACTCAGTACGA,1.54,1.78,0.0328,2.27,-1.29,5.64,10.5,9.36,9.35,10.6,4.42,6.14,-0.923,-0.533,1.38,2.51,-0.494,4.11,0.0196,2.52
GGAACGAGGGCAAGTTGAAAGCAGAGTTTGATGG,0.833,0.231,-0.173,0.237,-0.789,1.94,1.02,1.12,0.000931,0.87,3.88,2.91,-0.0232,-0.635,0.201,0.652,0.377,0.519,-0.328,2.53
GCATATAGGTAAAACAAGGTGAAAGTCCGATTGT,1.15,2.03,-0.3,0.461,-0.664,1.96,1.32,1.69,0.57,1.14,3.96,3.34,0.889,0.508,0.332,0.851,-0.261,1.85,-0.0924,0.432
TGAATGAGGTTATACGATCAGGGAACGTTGCAAA,1.76,1.37,-0.238,1.05,-0.18,2.91,1.33,1.79,0.555,1.1,0.677,1.61,0.964,0.564,0.291,0.89,-0.167,1.48,0.115,1.15
GGAAAGAGGGCAAAGTTGATAGCATCTGTCGACG,2.04,1.94,0.254,1.64,0.832,4.24,6.06,6.9,5.92,7.29,3.73,3.74,1.03,-0.31,1.67,1.77,0.468,2.25,0.527,2.77
TTACCAAGGTGAAAGGTCGTTGATGCACGCCTTG,3.49,3.43,0.252,2.79,-0.555,5.38,9.01,7.94,6.67,8.46,2.84,4.92,0.117,-0.276,1.41,3.96,0.351,5.27,0.055,3.04
TCTGGTTGGTCAAAGGTCACACACTCGAAATGCG,6.33,5.91,4.59,5.75,2.86,6.43,10.3,9.3,8.98,10.5,3.03,5.67,2.56,3.21,7.5,6.15,2.71,7.76,4.92,4.96
TCTAGTTGCTCAAAGGTCACACACTCGAAATGCG,5.09,5.26,3.7,5.39,1.49,5.88,6.32,6.78,6.1,6.91,2.7,3.98,1.38,1.19,3.79,5.31,1.24,5.48,2.63,4.94
TCGTATAGGTAAAGGTGAAAGTCGAACGATATGA,1.05,1.45,0.11,1.11,-0.167,2.87,2.34,3.99,3.45,3.86,2.04,2.57,0.89,0.655,1.4,0.71,0.0439,1.58,0.749,2.07
ACTATTAGTTGAGACGAGGGCAGCCGATAGGTTG,0.474,-0.24,-0.315,-0.195,0.184,-0.0872,0.689,-0.013,0.136,-0.0374,0.368,0.416,0.598,0.645,0.479,0.456,-0.0477,0.335,0.445,0.854
GGACCAAGGTGAATAGGTCGTTGATGAGTAGGCG,0.798,0.779,-0.0064,0.446,-0.809,2.28,1.47,1.59,0.243,0.903,1.58,2.18,-0.0535,-0.223,1.34,0.838,0.241,1.74,0.177,2.06
CGAAGTAGGTCAGAACAGGACAGTGAAGGATGAT,1.72,1.2,-0.0962,0.449,0.019,3.32,5.69,4.81,2.22,4.14,7.52,7.53,0.926,0.783,1.04,0.897,-0.0169,0.781,0.475,2.75
TCTATTAGTTGAAGGACAACCGACGAGTCCGTTT,0.875,0.862,0.762,0.67,0.653,0.754,0.353,2.04,4.25,3.08,2.84,0.286,0.961,1.19,1.31,1,1.09,0.65,1.51,0.981
TGTATTAGTTGAAGGGCAACCGACGAGTCCGTTT,0.551,0.588,0.228,0.491,0.587,0.462,0.102,0.95,0.864,0.871,0.404,0.87,0.403,1.05,1.27,0.63,0.962,0.3,0.995,1.5
GCAGACAGGCGAAACGCAGGTAACTCAGGGTGGC,-0.64,-0.615,-0.761,-1,-1.38,-0.682,0.297,-0.871,-0.326,-0.791,-0.782,-0.814,-1.19,-1.5,-0.436,-0.82,-0.795,-0.316,-1.37,-0.55
CTGACTGGGGCAAGGTTACCATAACGCACAGCCA,0.457,0.792,-0.00434,1.54,-0.221,2.63,4.03,4.4,1.45,3.67,4.8,5.05,0.266,0.0884,0.436,0.519,0.00598,0.987,0.104,1.86
ACTTACGGGTCAACGAGGTTTTAGCACGCGTATA,6.78,4.29,0.188,3.9,0.561,5.92,5.23,4.84,1.94,3.95,3.23,3.96,0.283,0.441,2.07,4.02,-0.016,4.35,0.666,4.07
